The results in this text go back to ChEMBL document CHEMBL3988442, “University of Dundee, Small-Polar-MMV Screening Library” (2021).

Structures are written as SMILES. For some of these results: Potency and affinity values are given separately.

Parameters in all cases: scale not given: direction of the effect not stated beside the values
Test [1] concerns the target Protein translocase subunit SecA (Escherichia coli (strain K12)) (UniProt P10408). As to the kind of experiment: Assay to Identify E. coli SecA ATPase Inhibitors. It is filed as functional. The conditions noted are these: 30 µM.
Test [2] has as its target T1, Ubiquitin-activating enzyme e1, putative (Leishmania donovani (strain BPK282A1)) (UniProt E9BSI1).
T1 sequence (whole entry): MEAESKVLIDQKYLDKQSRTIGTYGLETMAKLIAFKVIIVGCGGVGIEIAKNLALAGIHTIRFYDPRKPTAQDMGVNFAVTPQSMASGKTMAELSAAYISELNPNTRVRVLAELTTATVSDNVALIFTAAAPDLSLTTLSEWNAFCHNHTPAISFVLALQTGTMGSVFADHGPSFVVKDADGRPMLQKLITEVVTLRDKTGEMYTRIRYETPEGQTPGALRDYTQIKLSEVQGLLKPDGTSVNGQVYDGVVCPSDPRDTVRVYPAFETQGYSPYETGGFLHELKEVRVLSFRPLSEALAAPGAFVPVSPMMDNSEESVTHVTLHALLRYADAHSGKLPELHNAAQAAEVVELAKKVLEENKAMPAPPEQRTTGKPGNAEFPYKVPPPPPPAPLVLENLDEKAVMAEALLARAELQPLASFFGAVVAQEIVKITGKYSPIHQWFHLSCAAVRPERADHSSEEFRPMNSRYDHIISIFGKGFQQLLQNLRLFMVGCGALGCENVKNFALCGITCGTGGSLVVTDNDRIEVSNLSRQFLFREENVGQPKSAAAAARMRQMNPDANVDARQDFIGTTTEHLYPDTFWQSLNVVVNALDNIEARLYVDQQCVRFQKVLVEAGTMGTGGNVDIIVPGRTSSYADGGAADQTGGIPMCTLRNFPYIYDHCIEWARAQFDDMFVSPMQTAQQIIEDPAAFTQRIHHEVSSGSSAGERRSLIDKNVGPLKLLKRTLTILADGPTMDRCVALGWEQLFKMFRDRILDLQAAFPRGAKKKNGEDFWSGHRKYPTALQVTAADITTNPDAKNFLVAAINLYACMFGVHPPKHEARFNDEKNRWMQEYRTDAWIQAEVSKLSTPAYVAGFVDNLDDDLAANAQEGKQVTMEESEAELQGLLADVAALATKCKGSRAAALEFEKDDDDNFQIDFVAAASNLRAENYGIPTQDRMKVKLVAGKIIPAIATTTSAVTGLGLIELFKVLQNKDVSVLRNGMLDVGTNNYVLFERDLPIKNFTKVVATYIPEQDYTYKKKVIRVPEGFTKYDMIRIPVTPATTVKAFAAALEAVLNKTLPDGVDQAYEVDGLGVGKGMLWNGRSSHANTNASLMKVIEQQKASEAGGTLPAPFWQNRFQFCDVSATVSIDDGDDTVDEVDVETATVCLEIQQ
Kind of test: Leishmania donovani Ubiquitin Activating Enzyme (LdE1). It is filed as functional. The conditions noted are these: 30 µM.

In test [3] the target is AMP-activated protein kinase, AMPK (Homo sapiens) (UniProt P54646+O43741+P54619+Q9UGJ0+Q9Y478+Q13131+Q9UGI9). Kind of test: AMP-dependent Kinase enzyme assay. An in vitro enzyme assay that detects ADP turnover that is directly proportional to AMPK activity. This uses naive AMPK that is activated during the assay with MK-8722. It is filed as functional. The conditions noted are these: 30 µM.

Test [4] addresses Sialic acid-binding Ig-like lectin 9 (Homo sapiens) (UniProt Q9Y336). Kind of test: Hs-Siglec9 ALPHAscreen SOP 20170721. Conditions: 10 µM.
Test [5] has as its system Trypanosoma cruzi. As to the kind of experiment: Trypanosoma cruzi phosphomannomutase and mannose-1-phosphate guanylyltransferase assay. The class given is functional. Conditions: 10 µM.
For test [6], the target named is T2, Arginase-2, mitochondrial (Homo sapiens) (UniProt P78540).
T2 sequence (whole entry): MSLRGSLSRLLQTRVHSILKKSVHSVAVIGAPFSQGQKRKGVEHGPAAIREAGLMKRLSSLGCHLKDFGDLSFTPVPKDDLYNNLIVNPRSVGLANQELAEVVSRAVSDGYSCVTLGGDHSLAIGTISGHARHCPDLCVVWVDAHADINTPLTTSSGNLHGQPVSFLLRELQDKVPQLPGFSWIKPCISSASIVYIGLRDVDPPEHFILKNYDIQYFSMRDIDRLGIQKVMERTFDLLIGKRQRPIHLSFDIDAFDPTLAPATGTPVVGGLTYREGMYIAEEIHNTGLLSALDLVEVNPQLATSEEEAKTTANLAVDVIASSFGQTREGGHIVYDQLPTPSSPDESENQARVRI
Kind of test: in vitro enzyme assay to detect the production of urea directly proportional to the activity of Arginase II. Further: in the data most compounds retested in dose-response had high values. Conditions: 33.3 µM. It is filed as functional.

In test [7] the target is T3, Proteasome subunit beta (Trypanosoma cruzi) (UniProt O96673).
T3 sequence (whole entry): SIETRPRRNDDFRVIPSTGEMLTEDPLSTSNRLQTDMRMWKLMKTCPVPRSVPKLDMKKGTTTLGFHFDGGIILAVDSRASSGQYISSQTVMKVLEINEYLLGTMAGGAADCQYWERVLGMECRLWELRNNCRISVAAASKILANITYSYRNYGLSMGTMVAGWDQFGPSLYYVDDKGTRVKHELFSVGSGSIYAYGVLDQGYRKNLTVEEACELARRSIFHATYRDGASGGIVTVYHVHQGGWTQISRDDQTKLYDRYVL
Kind of test: Trypanosoma cruzi proteasome chymotrypsin-like activity (TcProtChymo) assay. Further: in the data most compounds retested in dose-response had high values. The class given is functional. The conditions noted are these: 9.37 µM.

Test [8] is filed under the species Homo sapiens. As to the kind of experiment: To identify inhibition of the IFN signalling (Jak-Stat) pathway via expression of an eGFP reporter gene under the control of an IFN-stimulated response element (ISRE) containing MxA promoter. The class given is functional. The conditions noted are these: 30 µM.
Test [9] deals with T4, Tyrosyl-tRNA synthetase, putative (Trypanosoma cruzi (strain CL Brener)) (UniProt Q4DSP6).
T4 sequence (whole entry): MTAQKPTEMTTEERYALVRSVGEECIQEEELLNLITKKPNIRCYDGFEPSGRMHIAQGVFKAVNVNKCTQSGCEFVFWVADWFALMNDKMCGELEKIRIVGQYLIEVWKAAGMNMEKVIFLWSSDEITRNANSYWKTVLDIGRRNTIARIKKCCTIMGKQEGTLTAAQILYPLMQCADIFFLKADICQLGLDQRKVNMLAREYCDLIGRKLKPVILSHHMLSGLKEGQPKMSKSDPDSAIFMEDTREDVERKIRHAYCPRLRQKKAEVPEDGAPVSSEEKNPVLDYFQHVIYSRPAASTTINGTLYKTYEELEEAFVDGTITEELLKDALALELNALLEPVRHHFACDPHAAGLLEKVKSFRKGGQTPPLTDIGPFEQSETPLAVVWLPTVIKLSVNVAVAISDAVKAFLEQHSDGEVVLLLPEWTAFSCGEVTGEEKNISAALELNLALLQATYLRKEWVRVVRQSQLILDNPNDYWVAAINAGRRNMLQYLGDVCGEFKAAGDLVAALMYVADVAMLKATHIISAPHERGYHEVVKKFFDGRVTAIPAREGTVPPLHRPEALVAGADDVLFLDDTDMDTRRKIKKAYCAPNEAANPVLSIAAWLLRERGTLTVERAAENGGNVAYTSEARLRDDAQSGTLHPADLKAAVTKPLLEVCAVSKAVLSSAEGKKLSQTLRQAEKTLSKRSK
Kind of test: Trypanosoma cruzi tyrosyl tRNA synthetase (TcYRS) _High Tyrosine SOP. Further: in the data most compounds retested in dose-response had high values. The class given is functional. The conditions noted are these: 30 µM.

The target in test [10] is T4, Tyrosyl-tRNA synthetase, putative (Trypanosoma cruzi (strain CL Brener)). As to the kind of experiment: Trypanosoma cruzi tyrosyl tRNA synthetase (TcYRS) SOP. Conditions: 30 µM. The class given is functional.
The target of test [11] is Chromo domain-containing protein 1 (Saccharomyces cerevisiae (strain ATCC 204508 / S288c) (Baker's yeast)) (UniProt P32657). As to the kind of experiment: ScCHD-1 Enzyme Inhibition Assay. Further: in the data most compounds retested in dose-response had high values. The class given is functional. Conditions: 30 µM.
Chain of Chromo domain-containing protein 1 (Saccharomyces cerevisiae (strain ATCC 204508 / S288c) (Baker's yeast)) (P32657 whole entry, the tested form may be a part): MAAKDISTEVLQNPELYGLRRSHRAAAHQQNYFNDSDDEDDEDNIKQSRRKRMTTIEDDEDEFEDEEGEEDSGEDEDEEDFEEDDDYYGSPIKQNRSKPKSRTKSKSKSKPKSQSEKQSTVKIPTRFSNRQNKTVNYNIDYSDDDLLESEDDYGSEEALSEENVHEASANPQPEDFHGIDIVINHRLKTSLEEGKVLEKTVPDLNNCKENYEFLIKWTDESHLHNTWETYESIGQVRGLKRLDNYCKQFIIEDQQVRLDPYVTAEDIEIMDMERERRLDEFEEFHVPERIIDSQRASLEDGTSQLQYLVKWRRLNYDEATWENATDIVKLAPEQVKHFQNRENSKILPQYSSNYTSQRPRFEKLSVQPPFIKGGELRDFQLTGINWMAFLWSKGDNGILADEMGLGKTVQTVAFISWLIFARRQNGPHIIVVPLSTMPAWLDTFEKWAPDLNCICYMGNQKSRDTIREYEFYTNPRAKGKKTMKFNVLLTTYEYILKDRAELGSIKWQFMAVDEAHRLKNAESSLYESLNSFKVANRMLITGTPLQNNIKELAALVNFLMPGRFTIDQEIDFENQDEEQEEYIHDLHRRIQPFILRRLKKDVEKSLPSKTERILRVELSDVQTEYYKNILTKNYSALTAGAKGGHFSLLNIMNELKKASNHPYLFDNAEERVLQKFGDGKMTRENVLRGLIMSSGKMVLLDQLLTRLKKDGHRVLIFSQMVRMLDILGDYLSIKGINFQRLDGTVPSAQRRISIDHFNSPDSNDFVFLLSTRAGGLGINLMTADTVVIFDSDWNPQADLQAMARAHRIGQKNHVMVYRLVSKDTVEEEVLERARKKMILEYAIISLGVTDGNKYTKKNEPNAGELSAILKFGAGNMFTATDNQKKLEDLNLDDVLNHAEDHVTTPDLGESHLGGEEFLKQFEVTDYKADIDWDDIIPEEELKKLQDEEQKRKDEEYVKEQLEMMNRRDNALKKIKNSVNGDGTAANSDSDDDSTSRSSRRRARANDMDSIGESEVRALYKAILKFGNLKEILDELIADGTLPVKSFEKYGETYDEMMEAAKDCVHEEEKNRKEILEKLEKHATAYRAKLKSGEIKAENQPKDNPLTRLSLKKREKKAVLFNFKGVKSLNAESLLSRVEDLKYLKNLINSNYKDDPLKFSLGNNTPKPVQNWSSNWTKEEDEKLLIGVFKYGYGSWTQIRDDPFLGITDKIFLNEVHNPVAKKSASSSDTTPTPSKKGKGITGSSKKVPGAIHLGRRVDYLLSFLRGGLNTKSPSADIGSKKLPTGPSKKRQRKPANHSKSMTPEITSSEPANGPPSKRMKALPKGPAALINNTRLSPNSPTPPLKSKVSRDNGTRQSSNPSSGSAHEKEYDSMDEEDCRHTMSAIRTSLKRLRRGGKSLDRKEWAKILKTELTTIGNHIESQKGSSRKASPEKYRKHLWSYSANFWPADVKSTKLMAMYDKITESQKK

Chain of Sialic acid-binding Ig-like lectin 9 (Homo sapiens) (Q9Y336 whole entry): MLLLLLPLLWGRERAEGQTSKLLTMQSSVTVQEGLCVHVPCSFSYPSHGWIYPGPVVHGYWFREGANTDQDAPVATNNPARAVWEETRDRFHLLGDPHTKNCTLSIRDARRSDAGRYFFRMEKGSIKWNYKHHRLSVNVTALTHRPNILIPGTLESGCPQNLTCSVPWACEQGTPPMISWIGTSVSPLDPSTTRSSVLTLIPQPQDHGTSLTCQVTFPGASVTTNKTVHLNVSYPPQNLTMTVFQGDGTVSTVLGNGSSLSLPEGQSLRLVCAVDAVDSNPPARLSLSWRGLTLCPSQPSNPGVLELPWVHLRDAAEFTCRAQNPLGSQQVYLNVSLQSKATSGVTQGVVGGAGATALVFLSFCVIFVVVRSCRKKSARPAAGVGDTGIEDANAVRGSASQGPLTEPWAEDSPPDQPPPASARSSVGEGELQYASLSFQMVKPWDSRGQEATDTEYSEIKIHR
Chain of Protein translocase subunit SecA (Escherichia coli (strain K12)) (P10408 whole entry): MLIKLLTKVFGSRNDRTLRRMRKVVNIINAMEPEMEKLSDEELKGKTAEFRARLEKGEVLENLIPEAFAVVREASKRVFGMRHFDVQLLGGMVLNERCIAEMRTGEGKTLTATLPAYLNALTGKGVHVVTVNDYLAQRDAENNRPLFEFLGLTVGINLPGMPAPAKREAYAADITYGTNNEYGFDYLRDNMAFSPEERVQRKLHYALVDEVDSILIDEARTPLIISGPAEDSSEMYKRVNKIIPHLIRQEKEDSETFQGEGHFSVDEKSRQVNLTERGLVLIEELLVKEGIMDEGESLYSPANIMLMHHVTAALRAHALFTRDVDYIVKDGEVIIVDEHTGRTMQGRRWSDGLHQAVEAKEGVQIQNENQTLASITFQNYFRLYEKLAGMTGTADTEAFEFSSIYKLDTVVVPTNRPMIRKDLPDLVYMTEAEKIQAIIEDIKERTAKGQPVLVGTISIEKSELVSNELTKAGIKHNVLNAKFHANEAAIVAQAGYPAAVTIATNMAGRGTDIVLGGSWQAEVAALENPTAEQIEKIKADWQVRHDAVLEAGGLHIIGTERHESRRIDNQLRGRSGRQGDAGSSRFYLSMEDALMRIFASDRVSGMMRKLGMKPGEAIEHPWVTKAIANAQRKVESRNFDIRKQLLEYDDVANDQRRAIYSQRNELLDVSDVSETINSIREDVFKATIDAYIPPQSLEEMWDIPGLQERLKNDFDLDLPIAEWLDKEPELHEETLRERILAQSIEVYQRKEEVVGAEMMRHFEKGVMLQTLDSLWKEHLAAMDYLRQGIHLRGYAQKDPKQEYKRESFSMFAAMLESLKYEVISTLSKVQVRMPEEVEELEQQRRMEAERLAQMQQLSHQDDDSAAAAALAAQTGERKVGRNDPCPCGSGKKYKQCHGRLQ

As for `Cc1cnn(CC2CCCN2Cc2coc(-c3cccs3)n2)c1` (stereo unspecified), the Percent Effect in [1] is -6.03%; in test [2], 0%; in [3], 3.45%; in test [4], -6.51%; in test [5], -1.37%; in test [6] it was 0.909%. Moreover, the Percent Effect in test [7] was 1.77%; in test [8] it was 5.98%; in test [9], 2.15%; in test [10] it was 10%; in [11], -1.19%.

Consider `Cc1cc(C)n(CC2CCCN2CC(=O)N(C)C)n1` (stereo unspecified), for which the Percent Effect in test [1] was -2.72%; in test [2] it was -2.7%; in test [3] it was -5.85%; in test [4], 20%; in test [5] it was -2.92%; in test [6], -4.01%. The Percent Effect is 9.19% in test [7]; 3.86% in test [8]; -0.493% in [9]; 1.24% in test [10]; -0.0682% in test [11].

Consider `O=C(CN1CCc2cncnc2C1)NCCOc1ccccc1`, for which the Percent Effect in test [1] is -4.25%; in test [2], 21.1%; in test [3], -16.1%; in [4], -13.3%; in [5], -2.33%; in [6] it was -12.9%. The Percent Effect was 0.592% in [7]; 0.604% in test [8]; 25.1% in test [9]; 25.9% in [10]; -2.98% in test [11].

As for `CN(Cc1cccnc1)CC1CCCN1c1cccnn1` (stereo unspecified), the Percent Effect in [1] was 4.47%; in test [2], 18.2%; in [3] it was -2.81%; in [4] it was -14.9%; in test [5] it was -5.58%; in [6], 0.21%. Further, the Percent Effect in test [7] is 13.7%; in test [8], 27.4%; in test [9], 7.62%; in test [10] it was 18.8%; in [11] it was -18.6%.

For `Cc1nc(C)n(C2CCCN(C(=O)CCCn3ccnc3)C2)n1` (stereo unspecified), the Percent Effect in test [1] is -8.21%; in test [2], 0%; in test [3], 0.109%; in test [4] it was 0.244%; in [5], -3.91%; in test [6], 2.92%. Moreover, the Percent Effect in [7] was 10.4%; in test [8] it was 5.38%; in test [9], 4.95%; in test [10] it was 3.66%; in test [11], -1.65%.

For the molecule `Cc1cnc(CN2CCC(N(C)Cc3nnc(C4CC4)n3C)C2)cn1` (stereo unspecified), the Percent Effect is -4.85% in test [1]; 0% in [2]; 1.39% in test [3]; -3.06% in test [4]; -0.0978% in test [5]; 2.73% in test [6]. Also, the Percent Effect in test [7] was 8.67%; in [8] it was -19.5%; in test [9], 6.45%; in [10] it was 8.64%; in test [11] it was -2.52%.

`CNC(=O)N1CCc2cc(C(=O)N(C)C)c(NCC3CC3)nc2CC1`: the Percent Effect was -4.82% in test [1]; 8.11% in [2]; -2.71% in test [3]; 2.07% in test [4]; -4.4% in [5]; -0.248% in test [6]. Also, the Percent Effect in test [7] was 10.7%; in test [8] it was 18.6%; in test [9], 6.45%; in test [10] it was 16.1%; in test [11], -1.72%.

Regarding `CCOc1cccc(C(C)NC(=O)N2CCC(C(N)=O)CC2)c1` (stereo unspecified), the Percent Effect in test [1] is -2.51%; in [2] it was 2.7%; in test [3], -1.93%; in test [4] it was 5.06%; in test [5] it was -1.93%; in test [6], -0.952%. The Percent Effect in test [7] is 3.97%; in [8], 14.3%; in test [9], 3.7%; in test [10], 9.76%; in test [11] it was -1.95%.

In the case of `CCc1cnc(N2CCC3(CC2)CN(c2cccnc2)C(=O)CO3)nc1`, the Percent Effect in [1] is -5.43%; in test [2], 0%; in test [3] it was 2.98%; in [4], -2.45%; in test [5] it was -3.03%; in test [6], -4.78%. Moreover, the Percent Effect was 7.01% in test [7]; 26.6% in test [8]; -4.32% in [9]; -7.69% in test [10]; 6.26% in test [11].

Turning to `Cc1cnc(C(=O)N2CCc3ncnc(C)c3CC2)cn1`, the Percent Effect was -2.65% in test [1]; 0% in test [2]; -0.0548% in test [3]; 5.51% in test [4]; -1.39% in test [5]; -2.79% in test [6]. Besides, the Percent Effect in [7] was 15.8%; in test [8] it was 19.6%; in [9], 2.08%; in test [10], 11.1%; in test [11], -2.02%.

Consider `COCCc1noc(CNCC2CCCN2c2cccnn2)n1` (stereo unspecified), for which the Percent Effect in test [1] was -4.29%; in test [2] it was 18.2%; in test [3], -3.94%; in test [4], -5.52%; in [5] it was 4.41%; in test [6], -5.68%. Further, the Percent Effect in [7] is 20.8%; in test [8] it was 2.37%; in test [9], 10.5%; in [10] it was 32.9%; in [11] it was -23.1%.
